TEAD-YAP inh: TEAD-YAP interaction inhibition | inhibition, % at 9.12 µM | HEK-TIYL cells, TEAD-Gal4/YAP UAS-luciferase luminescence | 1.4% of 640,000 active; in the data active means inhibition above about 32%;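 further: 0% = median of test compound wells and 100% = reference inhibitor wells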
FBW7 act: human FBW7 E3 ligase activation, primary screen. Q969H0. AlphaScreen FBW7–phospho-cyclin E peptide binding, activator screen. normalized activity (activation), % at 26.1 µM. 0.13% of 650,000 active. AID 1259310; in the data active means normalized activity above about 1.9%;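 further: purified mutant Fbw7 with reduced substrate affinity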
Target sequence (Q969H0 whole entry, looked up): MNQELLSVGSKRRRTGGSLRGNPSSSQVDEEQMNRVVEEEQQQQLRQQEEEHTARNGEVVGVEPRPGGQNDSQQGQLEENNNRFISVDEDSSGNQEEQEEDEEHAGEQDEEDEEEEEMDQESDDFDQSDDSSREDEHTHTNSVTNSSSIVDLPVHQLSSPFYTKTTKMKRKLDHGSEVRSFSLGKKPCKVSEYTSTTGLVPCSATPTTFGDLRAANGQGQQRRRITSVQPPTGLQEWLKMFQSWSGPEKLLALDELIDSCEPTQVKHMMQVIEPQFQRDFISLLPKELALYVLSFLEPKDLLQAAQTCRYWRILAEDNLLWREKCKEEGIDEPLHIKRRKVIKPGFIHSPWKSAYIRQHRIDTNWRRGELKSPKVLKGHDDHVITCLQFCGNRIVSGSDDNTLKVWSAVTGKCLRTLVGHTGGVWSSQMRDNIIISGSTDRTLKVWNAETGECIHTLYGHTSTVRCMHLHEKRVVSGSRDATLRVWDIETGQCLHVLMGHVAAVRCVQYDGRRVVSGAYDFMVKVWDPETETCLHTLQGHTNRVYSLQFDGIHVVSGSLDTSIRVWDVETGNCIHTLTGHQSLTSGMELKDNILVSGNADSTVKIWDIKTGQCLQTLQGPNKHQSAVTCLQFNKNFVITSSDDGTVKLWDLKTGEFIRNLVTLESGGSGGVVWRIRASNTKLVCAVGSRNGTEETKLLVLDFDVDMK
GPR151 activ: activators of human GPR151. Q8TDV0. AID 1508602. activation, % at 11.2 µM. 1% of 650,000 active. PathHunter beta-arrestin GPR151 cells, luminescence; in the data active means activation above about 4.9%;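 further: 0% = median of compound wells and 100% = cells with positive control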
MITF inh: human MITF inhibition, primary screen. O75030. AlphaScreen MITF homodimerization, bead proximity signal. inhibition, % at 2.6 µM. 0.91% of 650,000 active. AID 1259374; in the data active means inhibition above about 50%;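 further: 0% = vehicle wells with protein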
GPR151 conf act: human GPR151 activation, confirmation screen; GPR151 PathHunter beta-arrestin cells, luminescence, 90 min; % of EA-reagent control over plate median; AID 1508609; shares compounds with GPR151 activ; 6,700 tested, under 10 active; activation, % at 11.2 µM;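 active means mean percent activation across replicates above the confirmation screen cutoff of 4.91%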
GPR119 ag: GPR119 activation, counter-screen for GPR151 activators. AID 1508611. shares compounds with GPR151 activ. activation, % at 11.2 µM. 0.3% of 6,700 active. GPR119 PathHunter beta-arrestin cells, luminescence, 90 min; 0 = compound-well median, 100 = enzyme-acceptor control;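 active means mean percent activation in the counterscreen above 29.09%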;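 further: counterscreen on off-target GPR119 to flag nonselective hits from the GPR151 activator screen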
* hit, by the source's call; . = no result given. The list is not random: actives were taken first. Their share in the collection is about 3.5%.

SMILES	TEAD-YAP inh	FBW7 act	GPR151 activ	MITF inh	GPR151 conf act	GPR119 ag
COC(=O)C1=C(C)N(C)C(C)=C(C(=O)OC)C1c1ccc(F)c(Br)c1	3.8	0.1	5.2*	3.3	-0.2	4.7
Fc1ccccc1C(c1nnnn1CC1CCCO1)N1CCN(c2ccccc2)CC1 (configuration not stated)	-5.2	-0.1	0.5	6.0	.	.
CC1(C)c2ccccc2N(CC(=O)NCc2ccc(Cl)cc2)C12C=Cc1cc([N+](=O)[O-])ccc1O2 (configuration not stated)	-5.5	-0.1	6.3*	10.3	-1.0	-4.4
COc1ccc(S(=O)(=O)Nc2cccnc2)cc1C	16.1	0.3	-1.1	-0.2	.	.
CCN(CC)CC(=O)Nc1c2c(nc3ccccc13)CCCC2	-1.4	0.0	-0.4	43.8	.	.
CCN(CC)S(=O)(=O)c1ccc(S(=O)(=O)c2ccc(S(=O)(=O)N(CC)CC)cc2)cc1	4.7	-0.3	5.9*	-2.4	-0.7	-1.4
Cc1noc(C)c1-c1cc(NCCCN2CCCC2=O)ncn1	-3.5	-0.1	5.9*	2.3	-0.7	-6.6
COc1ccc(C(=O)Oc2ccc(/C=C/c3ccncc3)cc2)cc1OC	57.2*	-0.1	5.2*	13.3	-0.4	3.5
O=C(Cc1ccccc1)NS(=O)(=O)c1ccc(N=NN2CCCCC2)cc1	1.5	-0.1	7.3*	-0.8	1.1	7.7
COc1ccc(NC(=O)C(=O)NC2CCCCCC2)c(OC)c1	-3.0	-0.3	5.3*	1.4	-1.0	-14.6
N#CC1=C(N)Oc2cc(N)ccc2C1c1ccc(C(F)(F)F)cc1 (configuration not stated)	6.4	-0.1	0.4	10.2	.	.
CC(C)(C)CC(=O)NCCCS(=O)(=O)N1CCN(c2ccc(F)cc2)CC1	12.8	0.0	6.6*	10.2	0.8	1.1
Brc1ccc(-n2cc(-c3ccccc3)c3c(N4CCN(c5ccccc5)CC4)ncnc32)cc1	2.9	-0.1	-0.4	6.8	.	.
CCOc1ccc(N2C(=O)/C(=C\c3ccc(C(C)(C)C)cc3)S(=O)(=O)C2c2cccc([N+](=O)[O-])c2)cc1 (configuration not stated)	4.4	0.0	0.2	-1.3	.	.
O=C1C=Cc2ccc(N3CCOCC3)c3cccc1c23	-13.2	-0.3	6.1*	12.7	0.0	6.8
O=C(Cc1cccs1)Nc1nnc(SCc2ccccc2)s1	-5.3	0.1	5.1*	-3.3	1.5	-0.1
N#Cc1ccc(-c2ccc(OC3CCNCC3)cc2)cc1	-41.6	0.2	0.0	18.2	.	.
C[C@@H](O)[C@@H]1NC(=O)[C@H]2CN(Cc3cccc4cccnc34)CCN2C1=O	7.5	0.1	1.8	13.6	.	.
O=C(NCCc1ccc(Cl)cc1)c1ccc2c(=O)n(Cc3cccc(Br)c3)c(=S)[nH]c2c1	-6.0	0.1	0.3	8.0	.	.
CCC(=O)Nc1ccc(NC(=O)CSc2nc3c(c(=O)n(C)c(=O)n3C)n2C)cc1	14.3	0.4	15.0*	15.0	2.2	10.0
Cc1cc(O)cc(O)c1/C=N/NC(=O)COc1c(C)cccc1C	18.5	-0.1	0.9	7.2	.	.
O=C(Nc1ccc(F)cc1F)c1ccccc1Br	-35.2	-0.2	-2.0	-2.4	.	.
O=C(O)c1c(Br)sc(-c2ccccc2)c1-c1ccccc1	-11.3	0.0	7.1*	-1.4	0.2	-1.6
Clc1ccc(-n2ncc3c(N4CCN(c5cccc(Cl)c5)CC4)ncnc32)cc1	0.5	0.1	1.2	-2.2	.	.
NNc1nc(N2CCOCC2)nc(N(c2ccccc2)c2ccccc2)n1	8.4	0.1	9.0*	10.4	0.4	5.8
SMILES	TEAD-YAP inh	FBW7 act	GPR151 activ	MITF inh	GPR151 conf act	GPR119 ag
CCC(C)n1c(=N)c(C(=O)NC2CCCCC2)cc2c(=O)n3cccc(C)c3nc21 (configuration not stated)	4.8	-0.2	5.2*	6.4	-0.1	-6.4
CC(=O)c1ccc(N2CN=c3s/c(=C\c4ccccc4O)c(=O)n3C2)cc1	-0.4	0.1	-0.2	-12.9	.	.
CC(C)c1ccc(/C=N/NC(=S)NC2CCS(=O)(=O)C2)cc1 (configuration not stated)	7.0	0.0	1.8	-6.0	.	.
COCCN1Cc2cc3cc(C)ccc3nc2OCC1=O	-1.8	0.1	7.2*	14.3	0.5	-4.3
COc1cc2c(cc1OC)n(CC(=O)Nc1ccc(C)c(C)c1)n1c(C)cc(=O)nc21	-2.1	0.0	3.2	3.5	.	.
COC(=O)c1c(NC(=O)c2ccco2)sc(C(=O)Nc2cccc(C)c2)c1C	4.1	0.5	6.4*	10.2	-0.1	1.2
CCCCCNC(=O)c1c(O)c2c([nH]c1=O)CCCC2	-14.0	0.5	17.8*	9.2	1.1	2.6
CCOC(=O)CSc1nnc(CSc2ncccn2)n1-c1ccccc1	-6.2	0.3	10.8*	9.3	1.4	4.4
CN(C)S(=O)(=O)c1ccc(C(=O)NCc2n[nH]c(=S)n2-c2cccc(Cl)c2)cc1	1.8	0.1	0.0	10.3	.	.
CCOc1ccccc1CN1CCC(n2nccc2NC(=O)C(C)(C)C)CC1	-12.9	0.0	6.8*	13.5	0.4	9.2
CCCCC(C(=O)OCC(=O)c1ccc([N+](=O)[O-])cc1)N1C(=O)c2ccccc2C1=O (configuration not stated)	14.3	-0.1	0.4	-3.5	.	.
COc1ccc2cc3cc(C(=O)NCCCN4CCCCCC4)oc3nc2c1	-13.7	-0.7	0.1	-15.3	.	.
Nc1c(Cl)ncnc1N1CCN(c2ncnc(Cl)c2N)CC1	-3.4	-0.1	5.4*	-3.4	0.3	6.7
CCC1CCCCN1CCN1C(=O)C2C(C(=O)Nc3cccc(C)c3)C3C=CC2(O3)C1C(=O)NC1CCCC(C)C1C (configuration not stated)	6.4	-0.3	12.9*	1.4	-0.2	-5.4
CCOc1cc(C(=O)Nc2ccccc2N2CCOCC2)cc(OCC)c1OCC	4.7	-0.1	5.8*	-2.4	-0.5	-8.9
Cc1ccc(/C=N/NC(=O)c2nc3nc(C)cc(C)n3n2)cc1	-13.9	0.0	-1.2	-6.6	.	.
O=C(Nn1c(SCc2cccc([N+](=O)[O-])c2)nc2ccccc2c1=O)c1ccccc1	-34.9	0.1	1.9	9.2	.	.
O=C(Nc1ccc2nn(-c3ccccc3)nc2c1)c1ccc(-c2cccc([N+](=O)[O-])c2)o1	1.3	-0.1	5.1*	-0.5	0.1	12.3
O=C(Nc1ccc(Br)cc1)c1nn2c(C(F)(F)F)cc(-c3ccc(Br)cc3)nc2c1Cl	0.6	0.3	0.2	1.6	.	.

Compound activity deposited in PubChem BioAssay by The Scripps Research Institute Molecular Screening Center.
